From PubChem BioAssay
SMN2 splice enh – enhancers of SMN2 splice variant expression; HEK293 SMN2-luciferase splicing reporter, luminescence, 30-36 h; Potency, µM (highest dose often 46.1 µM), inactives show top-dose activity change, positive = activation, hits mostly activators; 2.8% of 210,000 active; also: % of control where 0% means no effect; nearly all actives have a fitted effect of over 55% in size
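qHTS luciferase splicing reporter: luminescence rises when SMN2 exon 7 is included in transfected HEK293 cells. Compound exposure lasted 30-36 h at 37C, with 4.5 mM final sodium butyrate as control, followed by a ONE-Glo read.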
Rab9 promoter act – activates the Rab9 promoter; Huh7 Rab9 promoter-luciferase reporter, luminescence, 24 h; Potency, µM (titrated, usually from 9.22 µM), without a hit: top-dose activation, negative = inhibition, hits mostly activators; 2.8% of 320,000 active; also: % of control where 0% means no effect; nearly all actives have a fitted effect of over 60% in size
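Cells were plated at 1500 per well in reduced-serum medium with 10% FBS and left 2 h. Compound in DMSO was then added for 24 h at 37 °C. Reporter signal was read by luminescence after 10 min with luciferase detection reagent.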
FLuc counter – inhibits or activates purified firefly luciferase, miR-21 counter-screen. P08659. purified FLuc, Km substrates, luminescence inhibition. Potency, µM (doses to about 57.5 µM), for the others: top-dose activity change, negative = inhibition, most hits filed as inhibitors. 6.9% of 360,000 active;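 also: plate controls were vehicle for no effect and reference inhibitor for full effect; nearly all actives have a fitted effect of over 55% in size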
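Biochemical qHTS of compounds, final roughly 60 µM downward over six points, against 10 nM purified firefly luciferase using Km concentrations of substrates (10 uM D-luciferin, 10 uM ATP) in Tris acetate pH 7.5 buffer; luminescence output.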
ELG1 genotoxic – inducers of genotoxicity in HEK293T ELG1-luciferase cells; 1.3% of 330,000 active; HEK293T ELG1-luciferase reporter, luminescence, 16 h; Potency, µM (top dose mostly 46 µM), for inactives: top-dose activity change, positive = activation, actives largely listed as activators; also: % of control where 0% means no effect; nearly all actives have a fitted effect of over 60% in size
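Genotoxic stress is detected as increased luminescence from luciferase-tagged ELG1 in HEK293T cells, measured with ONE-Glo after a 16 hr treatment at 37 °C.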
Luc counter – Kinase-Glo luciferase inhibition (counter-screen). Potency, µM (series often up to 38.3 µM), inactives show at the highest dose activity change, negative = inhibition, usual class: inhibitors. 0.28% of 200,000 active. Kinase-Glo luciferase, ATP luminescence, 8 min; also: % is scaled to controls: 0 for no effect and ±100 for the full control effect; nearly all actives have a fitted effect of over 60% in size
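Compounds were added to a substrate mix at pH 7.2 (50 mM imidazole, 10 uM ATP, within the enzyme's linear range), followed by Kinase-Glo detection reagent; luminescence was measured after 8 minutes at ambient temperature.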
NPC1 promoter act – activators of NPC1 promoter. Huh7 NPC1 promoter luciferase reporter, 24 h. Potency, µM (titrated, usually from 9.22 µM), inactives show top-dose activation, most hits filed as activators. 2.4% of 320,000 active; also: % of control where 0% means no effect; nearly all actives have a fitted effect of over 60% in size
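Luminescence from an NPC1 promoter-driven luciferase reporter in stably transfected Huh7 cells was measured after 24 h compound treatment at 37 °C, followed by 10 min ambient incubation with luciferase detection reagent.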
* = called active by the depositor. Shown are actives, neighbours in structure and some others; about 7.5% of the full set was active somewhere. Calls follow the shape of the dose curve; as a rule, active = well fitted curve in the direction sought with a large enough effect; inconclusive = small, poorly fitted or top-dose-only effect, or another doubt; inactive = no such curve, though single readings can be large; an effect the other way counts as inactive or inconclusive. Potency is read from the fitted curve at half-maximal effect.

`CCOc1ccc(NC(=O)c2cc3c(=O)n4cccc(C)c4nc3s2)cc1` gave SMN2 splice enh 4% and FLuc counter 0%.
For O=[N+]([O-])c1ccc(CSc2nc3ccccc3[nH]2)cc1 the results were SMN2 splice enh 16µM*, Rab9 promoter act 2.2µM*, FLuc counter 6µM*, ELG1 genotoxic inconclusive, Luc counter -6% and NPC1 promoter act 4µM*.
For CCCn1cnc2cc(NC(=O)c3ccco3)ccc21 the results were Rab9 promoter act 2.8µM*, FLuc counter inconclusive, ELG1 genotoxic 2.9µM* and NPC1 promoter act 3.5µM*.
CCOc1ccccc1CNC(=O)c1c(C)oc2ncnc(N3CCOCC3)c12 was read as FLuc counter 1%.
Screening Cc1cc(C)cc(OC(=O)CCN2C(=O)c3ccccc3C2=O)c1 returned SMN2 splice enh -2%, Rab9 promoter act 1%, FLuc counter 0%, ELG1 genotoxic 1%, Luc counter 1% and NPC1 promoter act -2%.
`O=C(NCc1ccccc1)C(=O)NCC(c1ccco1)S(=O)(=O)c1ccccc1` (configuration not stated) gave FLuc counter -2%.
Screening C/C(N)=C(/C#N)C(=O)CSc1nnc(Nc2ccccc2)s1 returned SMN2 splice enh 11µM*, Rab9 promoter act 2µM*, FLuc counter 21µM*, ELG1 genotoxic inconclusive, Luc counter 1% and NPC1 promoter act inconclusive.
Cc1cc(C(=O)NCCC2=CCCCC2)c(C)o1 was read as SMN2 splice enh 11µM*, Rab9 promoter act 10µM*, FLuc counter inconclusive, ELG1 genotoxic inconclusive, Luc counter -1% and NPC1 promoter act 1µM*.
O=C(NCC1CCCCC1)c1cc2ccccc2cc1O was read as Rab9 promoter act 27%, FLuc counter 12µM*, ELG1 genotoxic 0% and NPC1 promoter act inconclusive.
`CC(=O)Nc1nonc1-c1nnc(SCC(=O)Nc2cc(Cl)ccc2C)n1C` gave FLuc counter -1%.
